“And” between values parts separate entries of the source, which are not always exact repeats. Equal entries are not always repeated. Inconclusive results are not listed. The source made the active and inactive calls. Unless noted, calls come from the whole dose curve; as a rule, active = well fitted curve in the direction sought with a large enough effect; inconclusive = small, poorly fitted or top-dose-only effect, or another doubt; inactive = no such curve, though single readings can be large; an effect the other way counts as inactive or inconclusive.
Key:
[1] = qHTS to identify inhibitors of the type 1 interferon - major histocompatibility complex class I in skeletal muscle: primary screen against the NCATS Mechanism Interrogation Plate v5.0 (MIPE) Libary (AID 1347411); note: nearly all actives have a fitted effect of over 65% in size; note: potency is the fitted concentration of half-maximal effect;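 for activity change, negative = inhibition: plate controls were vehicle for no effect and reference inhibitor for full effect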
Outline: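 IFN-beta-driven (4 ng/ml) HLA-B-HiBit expression in CRISPR-tagged C25cl48 myoblasts; compounds 11-pt, 1:3, max 46 uM, 24 hr exposure; lytic NanoLuc complementation luminescence.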

[2] = Primary qHTS for inhibitors of nuclear receptor binding SET domain protein 2 (NSD2) in an isogenic RCH-ACV NSD2 p.E1099K mutant (9B) (AID 1645876); note: nearly all actives have a fitted effect of over 70% in size; note: potency is the fitted concentration of half-maximal effect
[3] = Primary qHTS for inhibitors of nuclear receptor binding SET domain protein 2 (NSD2) in an RCH-ACV wild type WT cells (2C) (AID 1645877); note: nearly all actives have a fitted effect of over 70% in size; note: potency is the fitted concentration of half-maximal effect
[4] = target: Glutathione peroxidase 1 (Homo sapiens) (UniProt P07203); experiment: Primary qHTS Assay for Inhibitors of Recombinant Selenoprotein Glutathione Peroxidase 1 (GPX1) (AID 1845191); note: nearly all actives have a fitted effect of over 65% in size
Chain of Glutathione peroxidase 1 (Homo sapiens) (P07203 whole entry, looked up): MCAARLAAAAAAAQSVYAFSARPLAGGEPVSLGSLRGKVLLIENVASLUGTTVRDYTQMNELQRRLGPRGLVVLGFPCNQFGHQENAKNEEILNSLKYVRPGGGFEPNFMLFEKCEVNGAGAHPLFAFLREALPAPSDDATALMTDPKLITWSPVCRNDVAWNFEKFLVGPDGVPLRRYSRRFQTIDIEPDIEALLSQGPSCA
Outline: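 GPX1 10 nM, GR 100 nM, GSH 1 mM, NADPH 0.5 mM, CHP 0.5 mM (final). 30-min cpd preincubation, RT. Ex340/Em450 read t=0, t=15 min.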

[5] = target: Phospholipid hydroperoxide glutathione peroxidase GPX4 (Homo sapiens) (UniProt P36969); experiment: Primary qHTS Assay for Inhibitors of Recombinant Selenoprotein Glutathione Peroxidase 4 (GPX4) (AID 1845192); details: outcome: dose series up to 50 µM unless noted; note: nearly all actives have a fitted effect of over 65% in size; note: potency is the fitted concentration of half-maximal effect; for activity change, negative = inhibition: % is set by controls: 0 for no effect and ±100 for the full control effect
Chain of Phospholipid hydroperoxide glutathione peroxidase GPX4 (Homo sapiens) (P36969 whole entry, looked up): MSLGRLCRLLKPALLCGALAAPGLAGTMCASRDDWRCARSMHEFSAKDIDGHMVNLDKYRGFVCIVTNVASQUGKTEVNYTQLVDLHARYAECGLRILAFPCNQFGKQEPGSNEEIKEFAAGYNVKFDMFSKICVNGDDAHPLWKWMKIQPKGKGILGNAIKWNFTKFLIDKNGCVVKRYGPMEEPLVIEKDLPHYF
Outline: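 qHTS, GR-coupled: GPX4 200 nM + cpd 30 min RT → GSH 1 mM, NADPH 0.5 mM, GR 100 nM → CHP 0.5 mM start; fluor 340/450 at t0 and t15 min; no-enzyme wells as control.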

[6] = qHTS drug screen for cell cycle checkpoint inhibitors in PARPi-resistant BRCA-mutant ovarian cancer cell lines. (AID 1963452; calls by dose curve; note: potency is the fitted concentration of half-maximal effect); details: PEO1/OlaR viability, CellTiter-Glo luminescence, 96 h; for Z-AUC: stronger effect = lower value
Outline: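 PEO1, PEO4 and PEO1/OlaR ovarian cancer cells, 600 per well, exposed 96 h at 37C to a dilution series. Viability read by CellTiter-Glo luminescence, normalized to DMSO and empty wells; activity summarized as Z-AUC.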

[7] = qHTS assay to identify inhibitors of the type 1 interferon - major histocompatibility complex class I in skeletal muscle: Counter screen cell viability and HiBit confirmation (AID 1347412); details: iHSKM muscle cells + IFN-b, HiBiT or CellTiter-Glo, 24 h; for activity change, negative = inhibition: at 45.9 µM (top of the series); note: potency is the fitted concentration of half-maximal effect; for activity change, negative = inhibition: % is set by controls: 0 for no effect and ±100 for the full control effect; for all read-outs here: nearly all actives have a fitted effect of over 60% in size
Outline: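 HLA-B*08:01–HiBiT knock-in immortalized human myoblasts (C25cl48) stimulated with 4.0 ng/ml human IFN-beta and dosed with compound in a 12-point 1:3 titration (top final 46 uM). After 24 hrs at 37 C, HiBiT lytic luminescence or CellTiter Glo ATP read out.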

[8] = measured here: PEO1 parental Z-AUC

SMILES	Potency [1]	Potency [2]	Potency [3]	Potency [4]	Potency [5]	Z-AUC [6]	Z-AUC [6, 8]	Z-AUC ([6]; measured here: PEO4 Z-AUC)	Potency ([7]; HiBiT)	activity change, negative = inhibition ([7]; Viability)	Potency [6]	Potency ([7]; Viability)
CC(C)c1c(-c2ccccc2)nc2c(C#N)c[nH]n2c1=O	5230 nM (active)	inactive	inactive	inactive	inactive	1.36 (inactive)	0.594	0.731	3940 nM (active)	-0.422% (inactive)	–	–
COc1ccc(N2C(=O)N(c3c(C)cccc3Cl)Cc3cnc(Nc4ccc(C5CCN(C)CC5)cc4OC)nc32)nc1	14700 nM (active)	3320 nM (active)	3720 nM (active)	inactive	inactive	-1.61 (inactive)	-1.1	-0.332	14000 nM (active)	–	–	–
CC(=O)c1ccc2c(c1)c1cc(C(C)=O)ccc1n2CCNC(C)C	1470 nM (active)	742 nM (active)	662 nM (active)	–	16100 nM (active)	–	-1.63	-1.42	1110 nM (active)	-5.98% (inactive)	1550 nM (active)	–
OC1CCC(Oc2cccc3cnc(Nc4ccc5nc[nH]c5c4)nc23)CC1 (stereo not drawn)	523 nM (active)	590 nM (active)	468 nM (active)	inactive	inactive	-1.25 (inactive)	-1.54	-0.421	557 nM (active)	9.5% (inactive)	–	–
Cc1ccc(NC(=O)c2ccc3c(c2)OCCO3)cc1NC(=O)c1ccc2nc(OCCN3CCCC3)ccc2c1	286 nM (active)	57.4 nM (active)	45.6 nM (active)	inactive	inactive	-1.99 (inactive)	-1.87	-2.21	557 nM (active)	-19.9% (inactive)	–	–
C[C@H](NC(=O)/C(C#N)=C/c1cccc(Br)n1)c1ccccc1	10400 nM (active)	14800 nM (active)	14800 nM (active)	inactive	inactive	0.178 (inactive)	-0.139	-0.487	7010 nM (active)	17% (inactive)	–	–
CC1(C)OC2=C(C(=O)c3ccccc3C2=O)[C@H](NCc2ccccc2)[C@@H]1O	9300 nM (active)	7420 nM (active)	6610 nM (active)	inactive	inactive	0.63 (inactive)	1.22	1.45	9910 nM (active)	–	–	14000 nM (active)
Cc1c[nH]c2nc(Nc3ccc(N4CCN(C)CC4)c(F)c3)nc(-c3cccc(CC#N)c3)c12	2340 nM (active)	525 nM (active)	332 nM (active)	inactive	inactive	-0.269 (inactive)	-0.34	-0.115	1760 nM (active)	–	–	–
Cc1cc(-n2c(=O)ccc3cnc4[nH]ccc4c32)ccc1F	4150 nM (active)	18600 nM (active)	–	inactive	inactive	-0.465 (inactive)	0.0709	0.281	3520 nM (active)	5.99% (inactive)	–	–
CN(C)CCN1C(=O)c2cccc3cc(NC(N)=O)cc(c23)C1=O	7390 nM (active)	2350 nM (active)	1860 nM (active)	–	inactive	-0.63 (inactive)	-1.2	-1.08	17600 nM (active)	-14% (inactive)	–	–
NC(=O)/C(=C/n1cnc(-c2cc(C(F)(F)F)cc(C(F)(F)F)c2)n1)c1cncnc1	3300 nM (active)	417 nM (active)	235 nM (active)	inactive	inactive	-0.773 (inactive)	-2.06	-1.68	1570 nM (active)	–	–	–
CN(Cc1ccc(/C=C/C(=O)NO)cc1)CC12CC3CC(CC(C3)C1)C2	330 nM (active)	263 nM (active)	209 nM (active)	inactive	inactive	-0.476 (inactive)	-0.953	-1.12	351 nM (active)	-18.3% (inactive)	–	–
CCC[C@H](NC(=O)/C(C#N)=C/c1cccc(Br)n1)c1ccccc1	4150 nM (active)	11800 nM (active)	13200 nM (active)	inactive	inactive	0.211 (inactive)	0.0929	0.0816	6250 nM (active)	–	–	–
CC(=O)Nc1cc(Oc2ccc3c(nc(Nc4ccc(F)cc4F)n3C)c2C)ccn1	262 nM (active)	11800 nM (active)	2630 nM (active)	inactive	inactive	-0.216 (inactive)	-0.646	-1.5	1110 nM (active)	–	–	–
Clc1cccc(-c2ccc(-c3nnc(CCCc4ccc5cccnc5n4)o3)cc2)c1	inactive	inactive	inactive	inactive	inactive	1.61 (inactive)	1.52	1.67	–	–	–	–
COC1CCC(N2C(=O)CNc3ncc(-c4ccc(C(C)(C)O)nc4)nc32)CC1 (stereo not drawn)	13100 nM (active)	3720 nM (active)	3720 nM (active)	–	3210 nM (active)	1.16 (inactive)	0.788	0.864	11100 nM (active)	-5.62% (inactive)	–	–
COC(=O)c1ccc([C@H]2c3[nH]c4ccccc4c3C[C@H](C(=O)OC)N2C(=O)CCl)cc1	829 nM (active)	148 nM (active)	148 nM (active)	inactive	inactive	-1.5 (inactive)	0.403	-0.118	496 nM (active)	–	–	787 nM (active)
Cc1c(NC(=O)c2cc(C(N)=O)nc3cc(F)ccc23)c(C(F)(F)F)nn1Cc1ccc(C(C)(C)C)cc1	inactive	inactive	inactive	inactive	inactive	-0.453 (inactive)	-0.106	0.0379	–	–	–	–

SMILES	Potency [1]	Potency [2]	Potency [3]	Potency [4]	Potency [5]	Z-AUC [6]	Z-AUC [6, 8]	Z-AUC ([6]; measured here: PEO4 Z-AUC)	Potency ([7]; HiBiT)	activity change, negative = inhibition ([7]; Viability)	Potency [6]	Potency ([7]; Viability)
Cc1c(-c2cnccn2)ssc1=S	inactive	16600 nM (active)	13200 nM (active)	inactive	–	-0.037 (inactive)	0.595	0.421	–	–	–	–
CCC1CCCCN1C(=O)n1ncc(C(O)(c2ccccc2)c2ccccc2)n1 (stereo not drawn)	inactive	10500 nM (active)	14800 nM (active)	inactive	inactive	0.1 (inactive)	0.47	0.409	–	–	–	–
Cn1c(-c2ccccc2C(F)(F)F)nnc1C12CCC(c3noc(C4CC(F)(F)C4)n3)(CC1)CC2	inactive	inactive	inactive	inactive	inactive	1.42 (inactive)	1.05	1.41	–	–	–	–
CC[C@H]1OC(=O)[C@H](C)C(=O)[C@H](C)[C@@H](O[C@H]2O[C@H](C)C[C@H](N(C)C)[C@H]2O)[C@](C)(OC)C[C@@H](C)C(=O)[C@H](C)[C@H]2N(CCCCn3cnc(-c4cccnc4)c3)C(=O)O[C@]12C	inactive	inactive	inactive	inactive	inactive	0.729 (inactive)	0.267	-0.0116	–	–	–	–
C[C@H]1[C@H](C)CC[C@]2(C(=O)O)CC[C@]3(C)C(=CC[C@@H]4[C@@]5(C)CC[C@H](O)C(C)(C)[C@@H]5CC[C@]43C)[C@H]12	inactive	inactive	inactive	inactive	inactive	0.556 (inactive)	0.879	0.501	–	–	–	–
C=C1CCC2[C@](C)(CO)C(O)CC[C@]2(C)C1C/C=C1/C(=O)OCC1O (stereo partly drawn)	13100 nM (active)	7420 nM (active)	7420 nM (active)	–	inactive	0.689 (inactive)	-0.31	-0.312	–	–	–	–
COC1=C(OC)C(=O)C(C/C=C(\C)CC/C=C(\C)CC/C=C(\C)CC/C=C(/C)CC/C=C(\C)CC/C=C(\C)CC/C=C(\C)CC/C=C(\C)CC/C=C(\C)CCC=C(C)C)=C(C)C1=O	inactive	inactive	inactive	–	–	–	–	–	–	–	–	–
Cc1c(-c2ccc(-c3ccccc3F)cc2)nc2ccc(F)cc2c1C(=O)O	inactive	105 nM (active)	148 nM (active)	inactive	inactive	–	–	–	–	–	–	–
COc1ccc(C(=O)N2CCN(c3ccc4c(c3)CCC(=O)N4)CC2)cc1OC	inactive	inactive	inactive	inactive	inactive	-0.238 (inactive)	0.0272	0.0147	–	–	–	–
CCS(=O)(=O)c1ccc2oc(-c3ccc4ccccc4c3)nc2c1	inactive	inactive	inactive	inactive	inactive	-0.19 (inactive)	-0.286	0.217	–	–	–	–
C[C@H]1CNCCCN1S(=O)(=O)c1cccc2cncc(F)c12	inactive	inactive	inactive	inactive	inactive	-0.978 (inactive)	-0.15	0.771	–	–	–	–
O=C(/C=C/N1C[C@H]2C[C@@H]1CN2c1ccccn1)c1ccccc1O	inactive	inactive	inactive	inactive	inactive	1.02 (inactive)	0.925	0.836	–	–	–	–
O=C(/C=C\n1cnc(-c2cc(C(F)(F)F)cc(C(F)(F)F)c2)n1)NNc1ccccn1	2340 nM (active)	3720 nM (active)	3320 nM (active)	inactive	inactive	-0.821 (inactive)	-1.43	-1.79	–	–	–	–
C[C@]12CCC3[C@@H](CC[C@H]4NC(=O)C=C[C@]34C)[C@@H]1CC[C@@H]2C(=O)Nc1cc(C(F)(F)F)ccc1C(F)(F)F (stereo partly drawn)	inactive	inactive	inactive	inactive	inactive	-1.09 (inactive)	-1.05	-1.07	–	–	–	–
C/C(=N\NC(=O)c1cccc(S(=O)(=O)N2CCOCC2)c1)c1cc(Cl)ccc1O	inactive	2090 nM (active)	2090 nM (active)	inactive	inactive	-1.37 (inactive) and -1.59 (inactive)	-1.95 and -1.28	-2.11 and -1.42	–	–	–	–
NS(=O)(=O)c1ccc(S(=O)(=O)Nc2cccc3c(Cl)c[nH]c23)cc1	inactive	742 nM (active)	590 nM (active)	inactive	inactive	-0.956 (inactive)	-0.0531	-0.727	–	–	–	–
C/C(=N\NC(=S)N1CCC1)c1ccccn1	inactive	10.5 nM (active)	9.3 nM (active)	inactive	inactive	-0.969 (inactive)	-1.12	-1.07	–	–	–	–
